Holding throughout (set-up): scale not given: direction of the effect not stated beside the values
The target of assay [1] is Protein translocase subunit SecA (Escherichia coli (strain K12)) (UniProt P10408). Description: Assay to Identify E. coli SecA ATPase Inhibitors. The conditions noted are these: 30 µM. The format is functional.
Assay [2] addresses T1, Ubiquitin-activating enzyme e1, putative (Leishmania donovani (strain BPK282A1)) (UniProt E9BSI1).
T1 sequence (whole entry): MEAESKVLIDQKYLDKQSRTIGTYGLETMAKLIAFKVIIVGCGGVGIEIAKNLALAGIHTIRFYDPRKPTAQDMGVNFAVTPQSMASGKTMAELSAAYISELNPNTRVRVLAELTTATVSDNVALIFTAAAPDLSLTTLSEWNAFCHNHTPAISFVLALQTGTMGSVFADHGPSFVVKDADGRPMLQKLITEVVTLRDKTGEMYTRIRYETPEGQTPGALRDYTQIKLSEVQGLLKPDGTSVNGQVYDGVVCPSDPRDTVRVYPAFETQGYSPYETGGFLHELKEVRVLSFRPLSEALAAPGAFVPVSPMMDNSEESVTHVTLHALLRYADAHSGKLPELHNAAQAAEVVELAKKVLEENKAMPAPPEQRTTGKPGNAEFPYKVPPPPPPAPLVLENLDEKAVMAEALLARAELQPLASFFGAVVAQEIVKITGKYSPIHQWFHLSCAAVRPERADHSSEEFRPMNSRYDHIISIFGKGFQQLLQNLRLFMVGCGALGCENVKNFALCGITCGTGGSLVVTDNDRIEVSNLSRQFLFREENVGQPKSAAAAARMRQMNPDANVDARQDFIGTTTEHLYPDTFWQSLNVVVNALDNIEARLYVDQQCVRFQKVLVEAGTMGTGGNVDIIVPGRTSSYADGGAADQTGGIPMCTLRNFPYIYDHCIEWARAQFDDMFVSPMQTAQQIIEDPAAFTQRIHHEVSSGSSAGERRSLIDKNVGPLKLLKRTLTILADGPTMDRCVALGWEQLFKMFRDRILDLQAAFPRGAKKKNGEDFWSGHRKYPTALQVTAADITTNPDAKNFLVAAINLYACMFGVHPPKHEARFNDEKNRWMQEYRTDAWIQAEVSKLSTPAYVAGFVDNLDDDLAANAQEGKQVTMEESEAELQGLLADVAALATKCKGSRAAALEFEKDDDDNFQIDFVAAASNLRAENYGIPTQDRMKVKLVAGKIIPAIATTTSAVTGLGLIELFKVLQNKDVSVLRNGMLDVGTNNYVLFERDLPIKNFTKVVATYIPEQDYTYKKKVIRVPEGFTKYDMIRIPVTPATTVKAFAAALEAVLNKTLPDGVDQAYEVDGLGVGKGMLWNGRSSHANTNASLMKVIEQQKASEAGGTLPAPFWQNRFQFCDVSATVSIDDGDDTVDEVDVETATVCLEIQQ
Description: Leishmania donovani Ubiquitin Activating Enzyme (LdE1). The format is functional. Conditions: 30 µM.

Assay [3] deals with Sialic acid-binding Ig-like lectin 9 (Homo sapiens) (UniProt Q9Y336). Briefly: Hs-Siglec9 ALPHAscreen SOP 20170721. Conditions: 10 µM. (In general: Alpha assays give light when donor and acceptor beads are brought close together.)
Sequence of Sialic acid-binding Ig-like lectin 9 (Homo sapiens) (Q9Y336 whole entry): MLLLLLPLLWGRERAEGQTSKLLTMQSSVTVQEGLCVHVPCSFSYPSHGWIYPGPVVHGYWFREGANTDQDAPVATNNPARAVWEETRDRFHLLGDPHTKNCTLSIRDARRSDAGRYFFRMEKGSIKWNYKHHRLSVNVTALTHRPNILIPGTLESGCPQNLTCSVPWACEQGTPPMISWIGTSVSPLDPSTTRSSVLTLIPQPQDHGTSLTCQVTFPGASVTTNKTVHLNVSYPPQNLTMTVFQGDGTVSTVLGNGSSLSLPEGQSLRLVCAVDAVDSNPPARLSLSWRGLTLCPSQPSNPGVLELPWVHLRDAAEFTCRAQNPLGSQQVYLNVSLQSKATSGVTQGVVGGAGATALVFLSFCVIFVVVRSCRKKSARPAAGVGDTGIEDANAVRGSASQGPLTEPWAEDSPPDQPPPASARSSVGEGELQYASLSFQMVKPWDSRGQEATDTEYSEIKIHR
The subject of assay [4] is Trypanosoma cruzi. Briefly: Trypanosoma cruzi phosphomannomutase and mannose-1-phosphate guanylyltransferase assay. The format is functional. Conditions: 10 µM.
Assay [5] addresses T2, Arginase-2, mitochondrial (Homo sapiens) (UniProt P78540).
T2 sequence (whole entry): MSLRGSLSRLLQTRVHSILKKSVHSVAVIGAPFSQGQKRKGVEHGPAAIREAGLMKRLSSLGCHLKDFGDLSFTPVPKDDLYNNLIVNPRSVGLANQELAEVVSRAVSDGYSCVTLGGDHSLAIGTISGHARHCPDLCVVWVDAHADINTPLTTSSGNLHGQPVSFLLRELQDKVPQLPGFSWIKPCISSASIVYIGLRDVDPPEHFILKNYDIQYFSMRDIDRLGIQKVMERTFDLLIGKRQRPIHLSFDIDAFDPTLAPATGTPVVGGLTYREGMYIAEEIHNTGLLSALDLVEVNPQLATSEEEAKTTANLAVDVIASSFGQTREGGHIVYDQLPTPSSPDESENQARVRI
Description: in vitro enzyme assay to detect the production of urea directly proportional to the activity of Arginase II. Note: in the data most compounds retested in dose-response had high values. The format is functional. The conditions noted are these: 33.3 µM.

Assay [6] deals with T3, Proteasome subunit beta (Trypanosoma cruzi) (UniProt O96673).
T3 sequence (whole entry): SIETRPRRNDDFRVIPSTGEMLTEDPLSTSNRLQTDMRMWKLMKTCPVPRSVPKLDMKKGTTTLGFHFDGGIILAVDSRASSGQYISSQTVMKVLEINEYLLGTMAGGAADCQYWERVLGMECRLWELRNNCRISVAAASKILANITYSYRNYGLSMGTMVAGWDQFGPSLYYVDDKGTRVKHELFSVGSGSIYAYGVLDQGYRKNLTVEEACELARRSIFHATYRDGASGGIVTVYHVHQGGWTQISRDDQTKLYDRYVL
Briefly: Trypanosoma cruzi proteasome chymotrypsin-like activity (TcProtChymo) assay. Note: in the data most compounds retested in dose-response had high values. The format is functional. Conditions: 9.37 µM.

Assay [7] is filed under the species Homo sapiens. Briefly: To identify inhibition of the IFN signalling (Jak-Stat) pathway via expression of an eGFP reporter gene under the control of an IFN-stimulated response element (ISRE) containing MxA promoter. The format is functional. The conditions noted are these: 30 µM. In general terms: In a reporter assay the amount or activity of a reporter protein is the signal.

Assay [8] concerns the target T4, Tyrosyl-tRNA synthetase, putative (Trypanosoma cruzi (strain CL Brener)) (UniProt Q4DSP6).
T4 sequence (whole entry): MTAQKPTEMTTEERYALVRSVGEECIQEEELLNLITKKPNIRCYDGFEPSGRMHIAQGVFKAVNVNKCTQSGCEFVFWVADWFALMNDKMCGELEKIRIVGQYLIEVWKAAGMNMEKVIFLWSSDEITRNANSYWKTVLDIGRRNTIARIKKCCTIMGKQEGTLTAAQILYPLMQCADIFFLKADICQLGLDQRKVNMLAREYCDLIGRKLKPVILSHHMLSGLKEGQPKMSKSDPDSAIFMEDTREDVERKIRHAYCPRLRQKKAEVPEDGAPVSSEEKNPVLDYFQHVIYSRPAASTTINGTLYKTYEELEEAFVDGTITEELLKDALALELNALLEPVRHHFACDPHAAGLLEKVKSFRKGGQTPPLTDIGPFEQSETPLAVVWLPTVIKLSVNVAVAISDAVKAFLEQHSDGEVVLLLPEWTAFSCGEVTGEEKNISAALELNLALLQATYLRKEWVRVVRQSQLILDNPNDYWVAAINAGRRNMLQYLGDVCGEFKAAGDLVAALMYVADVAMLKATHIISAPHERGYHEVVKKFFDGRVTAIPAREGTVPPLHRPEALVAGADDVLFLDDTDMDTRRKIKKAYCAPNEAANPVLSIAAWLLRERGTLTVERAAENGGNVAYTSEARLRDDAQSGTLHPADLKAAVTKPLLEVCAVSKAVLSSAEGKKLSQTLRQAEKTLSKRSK
Description: Trypanosoma cruzi tyrosyl tRNA synthetase (TcYRS) _High Tyrosine SOP. Note: in the data most compounds retested in dose-response had high values. Conditions: 30 µM. The format is functional.

In assay [9] the target is T4, Tyrosyl-tRNA synthetase, putative (Trypanosoma cruzi (strain CL Brener)). Briefly: Trypanosoma cruzi tyrosyl tRNA synthetase (TcYRS) SOP. The format is functional. The conditions noted are these: 30 µM.
Assay [10] addresses Chromo domain-containing protein 1 (Saccharomyces cerevisiae (strain ATCC 204508 / S288c) (Baker's yeast)) (UniProt P32657). Description: ScCHD-1 Enzyme Inhibition Assay. Note: in the data most compounds retested in dose-response had high values. The format is functional. Conditions: 30 µM.
For assay [11], the system named is N/A. Briefly: Trypanosoma cruzi proteasome luciferase counter-screen. The format is functional. Conditions: 9.37 µM. On the technique in general: A counterscreen serves to expose hits that act by an unwanted route or on another target.

The structures appear in SMILES notation. Several values for one entry are separate records, joined by “and”; a condition that tells them apart may be missing. Equal entries are not always repeated. For some assays here: Entries with a potency or affinity are not part of this list.

Sequence of Chromo domain-containing protein 1 (Saccharomyces cerevisiae (strain ATCC 204508 / S288c) (Baker's yeast)) (P32657 whole entry, the tested form may be a part): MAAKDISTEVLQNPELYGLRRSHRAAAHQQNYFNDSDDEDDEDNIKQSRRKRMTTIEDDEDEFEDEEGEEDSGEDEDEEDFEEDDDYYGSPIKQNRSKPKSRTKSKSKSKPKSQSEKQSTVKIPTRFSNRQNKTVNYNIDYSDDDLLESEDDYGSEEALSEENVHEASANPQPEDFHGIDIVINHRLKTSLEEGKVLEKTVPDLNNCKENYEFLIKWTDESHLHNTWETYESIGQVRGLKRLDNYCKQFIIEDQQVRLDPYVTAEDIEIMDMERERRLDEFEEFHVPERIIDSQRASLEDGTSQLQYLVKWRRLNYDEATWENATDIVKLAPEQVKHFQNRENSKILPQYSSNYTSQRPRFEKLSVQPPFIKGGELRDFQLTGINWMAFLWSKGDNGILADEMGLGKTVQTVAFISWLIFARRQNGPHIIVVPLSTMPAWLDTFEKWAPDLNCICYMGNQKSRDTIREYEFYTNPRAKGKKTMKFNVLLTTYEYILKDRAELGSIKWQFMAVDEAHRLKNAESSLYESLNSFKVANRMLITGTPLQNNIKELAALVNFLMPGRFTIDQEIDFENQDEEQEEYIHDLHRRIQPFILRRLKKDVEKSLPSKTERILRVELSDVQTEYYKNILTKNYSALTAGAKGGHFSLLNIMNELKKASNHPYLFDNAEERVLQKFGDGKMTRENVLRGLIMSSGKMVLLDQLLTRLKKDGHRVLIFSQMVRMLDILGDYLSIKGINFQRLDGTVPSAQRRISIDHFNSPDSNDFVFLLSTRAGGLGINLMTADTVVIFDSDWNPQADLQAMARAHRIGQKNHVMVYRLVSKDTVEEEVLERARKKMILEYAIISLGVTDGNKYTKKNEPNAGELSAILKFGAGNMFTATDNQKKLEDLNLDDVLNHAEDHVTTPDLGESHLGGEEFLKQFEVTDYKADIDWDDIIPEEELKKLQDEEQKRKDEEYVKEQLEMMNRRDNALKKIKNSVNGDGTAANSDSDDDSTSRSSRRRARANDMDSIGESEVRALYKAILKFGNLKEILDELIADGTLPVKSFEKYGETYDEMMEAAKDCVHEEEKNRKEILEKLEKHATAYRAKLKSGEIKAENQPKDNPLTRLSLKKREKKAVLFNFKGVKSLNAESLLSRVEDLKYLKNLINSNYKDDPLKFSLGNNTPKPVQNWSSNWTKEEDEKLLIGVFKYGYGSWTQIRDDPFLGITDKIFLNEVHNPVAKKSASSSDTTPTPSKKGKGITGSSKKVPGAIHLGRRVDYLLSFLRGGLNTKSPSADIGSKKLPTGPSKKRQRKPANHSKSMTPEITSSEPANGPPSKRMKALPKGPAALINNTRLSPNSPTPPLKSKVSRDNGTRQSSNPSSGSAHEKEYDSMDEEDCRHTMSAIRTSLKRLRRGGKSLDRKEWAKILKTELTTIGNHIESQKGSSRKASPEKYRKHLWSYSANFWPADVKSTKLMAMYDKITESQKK
Sequence of Protein translocase subunit SecA (Escherichia coli (strain K12)) (P10408 whole entry): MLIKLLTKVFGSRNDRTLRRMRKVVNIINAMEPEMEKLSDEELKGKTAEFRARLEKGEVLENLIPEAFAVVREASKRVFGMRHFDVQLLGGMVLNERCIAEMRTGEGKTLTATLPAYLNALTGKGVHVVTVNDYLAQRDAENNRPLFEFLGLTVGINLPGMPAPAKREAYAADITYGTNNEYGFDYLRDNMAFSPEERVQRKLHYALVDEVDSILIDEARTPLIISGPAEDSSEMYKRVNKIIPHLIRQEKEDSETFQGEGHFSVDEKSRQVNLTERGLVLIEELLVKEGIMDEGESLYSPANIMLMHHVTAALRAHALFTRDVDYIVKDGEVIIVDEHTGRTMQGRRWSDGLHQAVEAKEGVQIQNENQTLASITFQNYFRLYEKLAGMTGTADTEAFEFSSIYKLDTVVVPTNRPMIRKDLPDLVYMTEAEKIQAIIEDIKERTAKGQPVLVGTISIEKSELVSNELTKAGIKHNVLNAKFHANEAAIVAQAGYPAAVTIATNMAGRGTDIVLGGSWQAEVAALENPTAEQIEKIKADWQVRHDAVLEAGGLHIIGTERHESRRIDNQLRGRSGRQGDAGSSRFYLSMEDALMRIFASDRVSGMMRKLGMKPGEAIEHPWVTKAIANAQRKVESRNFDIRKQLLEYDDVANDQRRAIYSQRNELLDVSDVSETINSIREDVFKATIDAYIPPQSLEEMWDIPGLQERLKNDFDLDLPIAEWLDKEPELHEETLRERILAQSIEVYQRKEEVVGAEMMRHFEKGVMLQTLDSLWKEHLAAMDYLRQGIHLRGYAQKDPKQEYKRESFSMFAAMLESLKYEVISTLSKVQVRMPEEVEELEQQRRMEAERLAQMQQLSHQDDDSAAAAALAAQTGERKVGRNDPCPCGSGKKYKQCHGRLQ

As for `Cc1cc(CN2CCCC2c2noc(C)n2)no1` (stereo not given), the Percent Effect is 3.19% in assay [1]; 2.67% in assay [2]; 5.36% in assay [3]; -2.41% in assay [4]; 3.99% in assay [5]; 6.7% in assay [6]. For the same compound, the Percent Effect in assay [7] is 2.71%; in assay [8], 0.526%; in [9], -2.56%; in assay [10], -6.2%.
With `COCCc1noc(CN2CCCC2c2c(C)nn(C)c2C)n1` (stereo not given), the Percent Effect in assay [1] was -3.14%; in [2], 0%; in [3], 5.73%; in assay [4], 5.22%; in [5], -0.887%; in assay [6] it was 3.14%. The Percent Effect was -16.4% in [7], 1.58% in assay [8], 2.56% in assay [9] and -6.66% in assay [10].
Turning to `c1csc(CN2CCOCC3(CCN(C4CCOCC4)C3)C2)n1` (stereo not given), the Percent Effect in assay [1] was -5.6%; in [2], 6.49%; in [3] it was -3.43%; in [4], -4.77%; in assay [5] it was -5.67%; in [6], 16.9%. Moreover, the Percent Effect was -1.84% in [7], 2.63% in assay [8], -2.56% in assay [9] and -0.251% in assay [10].
Regarding `CC(=O)N1CCc2c(nc(-c3ccncc3)nc2N(C)CC(O)CO)C1` (stereo not given), the Percent Effect was -4.98% in assay [1]; 2.7% in [2]; 3.26% in assay [3]; -2.62% in assay [4]; 5.94% in assay [5]; 3.94% in assay [6]. The Percent Effect is 12.2% in [7], 5.85% in assay [8], 14.6% in [9] and -4.24% in assay [10].
In the case of `Cc1nc[nH]c1CN1CCN(C(=O)CCC(F)(F)F)[C@H]2CS(=O)(=O)C[C@H]21`, the Percent Effect was -7.21% in assay [1]; 2.7% in [2]; 12% in assay [3]; 7.66% in [4]; 14.3% in [5]; 15.1% in assay [6]. Further, the Percent Effect in [7] is 11.2%; in [8], 7.98%; in [9], 12.2%; in assay [10] it was -1.8%.
As for `Cc1[nH]/c(=N\C(=O)c2csc(NCC(C)C)n2)sc1C`, the Percent Effect in [1] is -5.08%; in [2], 5.41%; in assay [3], 2.69%; in assay [4] it was -3.2%; in assay [5], -2.45%; in assay [11], 53.4% and 61%. Also, the Percent Effect in assay [7] is 20.5%; in [8] it was 5.85%; in assay [9] it was 21.9%; in [10], 0.249%.
Take `O=C(Cc1cn2ccsc2n1)N1CCCC(n2cncn2)C1` (stereo not given): the Percent Effect in [1] is -3.72%; in assay [2] it was 12.8%; in [3], -3.95%; in [4], -4.22%; in assay [5], -5.74%; in assay [6], 13.9%. Besides, the Percent Effect is 31.1% in [7], 4.31% in assay [8], 13.2% in assay [9] and -5.26% in assay [10].
As for `Cc1nccn1-c1cccc(C2CCCN2S(=O)(=O)N(C)C)n1` (stereo not given), the Percent Effect in [1] is -4.04%; in [2], 14.7%; in assay [3] it was 13.1%; in assay [4], 1.77%; in assay [5], -0.443%; in assay [6], 8.05%. In addition, the Percent Effect in assay [7] is 21%; in assay [8], 5.29%; in assay [9] it was 15%; in assay [10], -24.5%.
Take `COC(=O)CC(c1ccc(OC)c(OC)c1)c1oc(C)cc(=O)c1O` (stereo not given): the Percent Effect in assay [1] was -11%; in assay [2], 2.7%; in assay [3], 0.92%; in assay [4], -4.75%; in assay [5] it was -10.1%; in [6], 4.45%. In addition, the Percent Effect in assay [7] is 14.4%; in [8], -0.532%; in assay [9], -2.44%; in assay [10] it was -0.871%.
Take `CCc1nc(C2CCCN2C(=O)c2nccnc2N)no1` (stereo not given): the Percent Effect in assay [1] was -2.75%; in [2], -5.13%; in assay [3] it was -2.27%; in [4] it was 8.92%; in assay [5], 0.82%; in assay [6], -4.69%. The Percent Effect in assay [7] was -2.29%; in [8], -2.39%; in assay [9] it was 6.02%; in assay [10], -1.91%.
In the case of `Cc1ncccc1NC(=O)C1=NOC2(CCN(Cc3nccs3)C2)C1` (stereo not given), the Percent Effect was -7.98% in assay [1]; -14.3% in assay [2]; 2.46% in [3]; -0.682% in [4]; 4.45% in assay [5]; 17.7% in assay [6]. In addition, the Percent Effect in [7] was -6.55%; in [8], 6.84%; in [9], 15.4%; in [10], 5.53%.

For the origin of these results see ChEMBL document CHEMBL3988442, “University of Dundee, Small-Polar-MMV Screening Library” (2021).
